Results on seven compounds are retold here after PubChem BioAssay (Tox21).

Values without a mark were called inactive. Records with an inconclusive call do not appear. Active and inactive are the calls of the source. Unless noted, the call rests on the fitted dose curve.

The nature of test [1]: Nuclear factor erythroid 2-related factor 2/antioxidant responsive element (Nrf2/ARE) small molecule agonists: luciferase reporter gene qHTS assay in human keratinocytes (AID 1919969). Further: nearly all actives have a fitted effect of over 35% in size. Further: potency means the concentration at half of the fitted maximal effect. Background: Reporter assays use an easily measured gene product as a stand-in for the process of interest.
Test [2] concerns the target Gonadotropin-releasing hormone receptor (Homo sapiens) (UniProt P30968). As to the kind of experiment: Human gonadotropin-releasing hormone receptor (GnRHR) small molecule agonists, calcium flux assay in GnRHR-HEK293 cells (AID 1920063). Further: nearly all actives have a fitted effect of over 35% in size. The procedure, abridged:
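We seeded human GnRHR-expressing HEK293 cells for 18 hours, loaded them with calcium dye for an hour at 37 C, added test compounds, and recorded fluorescence intensity kinetically for three minutes.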
(In general: Calcium assays in cells follow changes in intracellular calcium, usually with a dye or a luminescent sensor.)

The target in test [3] is KiSS-1 receptor (Homo sapiens) (UniProt Q969F8). As to the kind of experiment: Human kisspeptin (KISS1R) small molecule agonists, calcium flux assay in KISS1R-HEK293 cells (AID 1920064; active means well fitted activation curve with a large enough effect in the repeat runs). The procedure, abridged:
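Kinetic calcium assay, 1 s sampling over 3 min at Ex/Em 480/540, in HEK293 cells engineered with human KISS1R; compounds delivered in DMSO after 1 h dye loading.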

Test [4] in a line: G protein-coupled receptor (GPCR) small molecule agonists, calcium flux assay: HEK293 wild type cell line counter screen (AID 1920065). The procedure, abridged:
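Calcium-sensitive dye, loaded 1 h at 37 C into cells cultured 18 h, reports compound-evoked calcium release as fluorescence (Ex/Em 480/540), measured over 3 min. Agonist mode; 15-point titrations, triplicate.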

The nature of test [5]: p53 small molecule agonists, cell-based qHTS assay with human liver microsomes (AID 1963577). The procedure, abridged:
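Cells carrying a p53-responsive bla reporter were rested 5 h (37 C, 5% CO2) before compound transfer. Human liver microsomes plus NADPH, 0.5 mg/mL final apiece, supplied metabolism during the 16 h 37 C exposure.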
For orientation: qHTS replaces the single test concentration by a dilution series.

A short description of test [6]: p53 small molecule agonists, cell-based qHTS assay with rat liver microsomes (AID 1963578). The procedure, abridged: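 Fluorescence from a beta-lactamase reporter under a p53 response element was measured after cells had been incubated 16 h at 37 C with test compound and rat liver microsomes plus NADPH (0.5 mg/mL final each).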
Test [7] can be described thus: p53 small molecule agonists, cell-based qHTS assay with human liver microsomes: qHTS cell viability counter screen (AID 1963579). Further: nearly all actives have a fitted effect of over 45% in size. The procedure, abridged:
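Seed p53RE-bla cells at 4,000 per well; incubate 5 h at 37 C; add compound, human liver microsomes and NADPH; incubate 16 h at 37 C; add CellTiter-Glo; after 30 min at room temperature, read luminescence.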

The nature of test [8]: p53 small molecule agonists, cell-based qHTS assay with rat liver microsomes: qHTS cell viability counter screen (AID 1963580). Further: nearly all actives have a fitted effect of over 45% in size. The procedure, abridged: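 In HCT-116 cells carrying a p53 response element-bla reporter, compounds were metabolically activated in situ by rat liver microsomes with NADPH over 16 h. Cell ATP content then served as the cytotoxicity measure.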
The nature of test [9]: p53 small molecule agonists, cell-based qHTS assay: qHTS cell viability counter screen (AID 1963581). Further: nearly all actives have a fitted effect of over 45% in size. In a few lines: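 Following 5 h attachment, HCT-116 p53RE-bla cells took up compound for 16 h at 37 C; the reporter was read with B/G FRET substrate (2 h RT), and viability then via CellTiter-Glo ATP luminescence.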
A short description of test [10]: p53 small molecule agonists, cell-based qHTS assay (AID 1963582; active means well fitted activation curve with a large enough effect in the signal ratio in the repeat runs, not every such curve was filed as active; the % refers to the signal ratio). The procedure, abridged:
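In this cell-based concentration-response screen, a p53 response element drives beta-lactamase; cells received DMSO-borne compounds after 5 h culture and were incubated a further 16 h before FRET substrate development.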

Test [11] deals with 5-hydroxytryptamine receptor 2A (Homo sapiens) (UniProt P28223). The test can be described thus: 5-hydroxytryptamine receptor 2A (HTR2A) small molecule antagonists, cell-based qHTS assay (AID 1963586). Further: nearly all actives have a fitted effect of over 45% in size. Further: potency means the concentration at half of the fitted maximal effect. The procedure, abridged: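 Antagonist-mode intracellular calcium assay: DOI (4 nM) added after 5 min compound pre-incubation at room temperature to dye-loaded HTR2A-CHO cells. Fluorescence followed for 3 min, sampled every second.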

Test [12] shares this target. As to the kind of experiment: 5-hydroxytryptamine receptor 2A (HTR2A) small molecule agonists, cell-based qHTS assay (AID 1963587). Further: nearly all actives have a fitted effect of over 30% in size. Further: potency means the concentration at half of the fitted maximal effect. The procedure, abridged:
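HTR2A-CHO cells, plated 18 h at 37 C/5% CO2, dye-loaded 1 h at 37 C; compounds in DMSO added by pin tool (agonist mode). Intracellular calcium flux read as kinetic fluorescence on FDSS over 2 min at 1 s intervals.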

For test [13], the target named is Muscarinic acetylcholine receptor M1 (Homo sapiens) (UniProt P11229). The test can be described thus: Cholinergic receptor muscarinic 1 (CHRM1) small molecule antagonists, cell-based qHTS assay (AID 1963588). Further: nearly all actives have a fitted effect of over 40% in size. In a few lines: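 CHRM1-CHO calcium-flux assay, antagonist mode. Cells were seeded 18 h, dye-loaded 1 h at 37 C and given compound for 5 min at RT, then acetylcholine was added at 50nM. FDSS fluorescence was read 3 min; 15 concentrations, three runs.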

Test [14] shares this target. The test can be described thus: Cholinergic receptor muscarinic 1 (CHRM1) small molecule agonists, cell-based qHTS assay (AID 1963589). Further: nearly all actives have a fitted effect of over 35% in size. In a few lines: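 Measures agonist-induced intracellular calcium rise. Stable human CHRM1 CHO line, 1 h dye load at 37 C, compounds from DMSO, kinetic fluorescence read.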
The nature of test [15]: cAMP Responsive Elements (CRE) small molecule agonists, cell-based qHTS assay (AID 1963590). The procedure, abridged:
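A CRE-responsive beta-lactamase reporter in HEK 293T cells was used. Treatment ran 3 h at 37 C; detection used LiveBLAzer B/G FRET substrate for 2 h at room temperature.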

In test [16] the target is Beta-2 adrenergic receptor (Homo sapiens) (UniProt P07550). The test can be described thus: Adrenergic beta2 receptor (ADRB2) small molecule antagonists, cell-based qHTS assay (AID 1963592). Further: series mostly up to about 92 µM; nearly all actives have a fitted effect of over 50% in size. In a few lines: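 Cells (CHO, stable ADRB2 overexpression) incubated 18-20hr at 37C; compounds added from DMSO; agonist mix (1nM isoproterenol, 100uM IBMX, 25uM Ro-20-1724) added; 0.5hr RT; d2-cAMP and anti-cAMP-cryptate added; 1hr RT; 665/615 nm read.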

The target is the same in test [17]. The test can be described thus: Adrenergic beta2 receptor (ADRB2) small molecule agonists, cell-based qHTS assay (AID 1963593).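 Further: CHO cells stably overexpressing human ADRB2.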 In a few lines: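 CHO cells stably over-expressing ADRB2 were plated overnight at 37C, then dosed with compounds plus a stimulation mix containing 100uM IBMX and 25uM Ro-20-1724 for 0.5hr at room temperature. cAMP was measured by HTRF competition, 1hr.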

For test [18], the target named is D(2) dopamine receptor (Homo sapiens) (UniProt P14416). The test can be described thus: Dopamine D2 receptor (DRD2) small molecule agonists, cell-based qHTS assay (AID 1963594). Further: nearly all actives have a fitted effect of over 35% in size. The procedure, abridged: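 HEK293 cells stably expressing DRD2 were cultured 24 h at 37 C, then given Ro20-1724 (0.1 mM final) and compounds for 10 min at room temperature. NKH477 (200nM) was then added for 30 min. cAMP was read by HTRF.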

A short description of test [19]: cAMP Responsive Elements (CRE) small molecule antagonists, cell-based qHTS assay (AID 1963591; active means well fitted inhibition curve with a large enough effect in the signal ratio in the repeat runs, not every such curve was filed as active; the % refers to the signal ratio). The procedure, abridged: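 HEK293T cells carrying a CRE-driven beta-lactamase reporter receive compound and NKH477 (0.25 uM final) for 3 h. Fluorescence from LiveBLAzer B/G FRET substrate is read after 2 h at room temperature.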
Test [20] has as its target D(2) dopamine receptor (Homo sapiens) (UniProt P14416). As to the kind of experiment: Dopamine D2 receptor (DRD2) small molecule antagonists, cell-based qHTS assay (AID 1963595; active means well fitted inhibition curve with a large enough effect in the signal ratio in the repeat runs, with a control signal flat; the % refers to the signal ratio). In a few lines: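 HTRF cAMP read-out at 665 and 620 nm emission (340 nm excitation). Antagonist mode: compounds were tested against 12 nM quinpirole in DRD2-HEK293 cells, with 200 nM NKH477 raising cAMP and 0.1 mM Ro20-1724 blocking its breakdown.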

Sequence of Gonadotropin-releasing hormone receptor (Homo sapiens) (P30968 whole entry, looked up): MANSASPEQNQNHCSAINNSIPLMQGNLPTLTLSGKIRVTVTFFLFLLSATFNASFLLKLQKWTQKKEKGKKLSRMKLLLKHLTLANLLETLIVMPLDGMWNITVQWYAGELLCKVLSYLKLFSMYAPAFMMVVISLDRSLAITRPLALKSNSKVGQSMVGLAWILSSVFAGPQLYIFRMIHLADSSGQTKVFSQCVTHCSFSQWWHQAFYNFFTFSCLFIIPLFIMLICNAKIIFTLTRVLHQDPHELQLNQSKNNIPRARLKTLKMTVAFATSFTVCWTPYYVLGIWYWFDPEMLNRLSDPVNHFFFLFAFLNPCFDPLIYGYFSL
Sequence of Beta-2 adrenergic receptor (Homo sapiens) (P07550 whole entry, looked up): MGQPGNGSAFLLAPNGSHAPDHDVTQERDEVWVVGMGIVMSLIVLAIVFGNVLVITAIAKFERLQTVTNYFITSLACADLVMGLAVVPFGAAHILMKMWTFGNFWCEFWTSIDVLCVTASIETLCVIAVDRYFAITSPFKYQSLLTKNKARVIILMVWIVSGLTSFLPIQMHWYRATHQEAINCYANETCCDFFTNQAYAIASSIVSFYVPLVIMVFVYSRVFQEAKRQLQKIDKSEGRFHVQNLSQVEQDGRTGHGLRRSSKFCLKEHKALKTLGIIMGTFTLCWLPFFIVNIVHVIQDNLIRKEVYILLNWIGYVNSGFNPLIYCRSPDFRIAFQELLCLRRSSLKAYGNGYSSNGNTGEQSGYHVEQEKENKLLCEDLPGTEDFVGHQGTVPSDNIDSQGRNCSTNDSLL
Sequence of Muscarinic acetylcholine receptor M1 (Homo sapiens) (P11229 whole entry, looked up): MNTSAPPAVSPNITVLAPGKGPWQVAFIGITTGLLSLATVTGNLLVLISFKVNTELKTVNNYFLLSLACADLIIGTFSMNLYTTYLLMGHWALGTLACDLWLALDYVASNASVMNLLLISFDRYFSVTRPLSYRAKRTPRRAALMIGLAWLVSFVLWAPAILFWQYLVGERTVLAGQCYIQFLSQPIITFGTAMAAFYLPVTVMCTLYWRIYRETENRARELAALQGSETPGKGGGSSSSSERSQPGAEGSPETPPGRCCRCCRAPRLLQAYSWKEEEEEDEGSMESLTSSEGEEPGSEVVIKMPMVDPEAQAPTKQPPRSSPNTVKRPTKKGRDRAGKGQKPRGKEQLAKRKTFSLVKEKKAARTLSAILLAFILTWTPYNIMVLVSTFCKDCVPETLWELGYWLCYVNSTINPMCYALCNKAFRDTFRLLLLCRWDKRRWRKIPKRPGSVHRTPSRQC
Sequence of KiSS-1 receptor (Homo sapiens) (Q969F8 whole entry, looked up): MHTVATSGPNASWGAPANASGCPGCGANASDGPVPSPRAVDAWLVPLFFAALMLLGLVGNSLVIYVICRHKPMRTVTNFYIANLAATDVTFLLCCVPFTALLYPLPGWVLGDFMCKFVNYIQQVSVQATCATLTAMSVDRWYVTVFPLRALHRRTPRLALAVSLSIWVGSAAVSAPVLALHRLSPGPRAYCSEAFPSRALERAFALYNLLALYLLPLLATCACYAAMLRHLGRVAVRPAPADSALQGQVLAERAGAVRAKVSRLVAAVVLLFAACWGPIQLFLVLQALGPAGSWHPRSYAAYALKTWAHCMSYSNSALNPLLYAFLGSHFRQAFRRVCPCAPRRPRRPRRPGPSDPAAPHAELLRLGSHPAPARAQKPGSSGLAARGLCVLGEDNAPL
Sequence of 5-hydroxytryptamine receptor 2A (Homo sapiens) (P28223 whole entry, looked up): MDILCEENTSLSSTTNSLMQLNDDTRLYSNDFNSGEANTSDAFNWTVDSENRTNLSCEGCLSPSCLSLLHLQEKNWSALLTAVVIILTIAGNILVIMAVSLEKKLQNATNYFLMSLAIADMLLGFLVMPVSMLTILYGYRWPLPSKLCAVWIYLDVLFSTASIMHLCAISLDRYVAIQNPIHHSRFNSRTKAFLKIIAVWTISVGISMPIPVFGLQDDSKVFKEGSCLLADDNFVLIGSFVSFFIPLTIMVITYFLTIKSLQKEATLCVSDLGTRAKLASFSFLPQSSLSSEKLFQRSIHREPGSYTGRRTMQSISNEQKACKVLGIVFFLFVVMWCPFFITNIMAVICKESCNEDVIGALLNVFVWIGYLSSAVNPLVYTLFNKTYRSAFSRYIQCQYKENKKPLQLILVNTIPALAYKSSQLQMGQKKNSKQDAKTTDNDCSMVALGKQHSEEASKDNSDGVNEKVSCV
Sequence of D(2) dopamine receptor (Homo sapiens) (P14416 whole entry, looked up): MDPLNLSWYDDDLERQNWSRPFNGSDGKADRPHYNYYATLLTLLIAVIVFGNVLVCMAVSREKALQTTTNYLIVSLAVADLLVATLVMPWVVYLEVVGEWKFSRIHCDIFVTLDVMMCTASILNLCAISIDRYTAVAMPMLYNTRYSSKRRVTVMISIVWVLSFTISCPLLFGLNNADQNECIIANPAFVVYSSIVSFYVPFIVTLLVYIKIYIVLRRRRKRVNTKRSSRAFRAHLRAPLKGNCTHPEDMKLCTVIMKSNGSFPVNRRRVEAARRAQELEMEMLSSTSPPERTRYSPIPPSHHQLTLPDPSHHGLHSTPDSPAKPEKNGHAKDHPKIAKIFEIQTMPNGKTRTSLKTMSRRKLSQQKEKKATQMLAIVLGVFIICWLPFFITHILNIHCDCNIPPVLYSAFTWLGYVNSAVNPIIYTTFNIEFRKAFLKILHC

For `Cc1cccc(C)c1NC(=O)CN1CCN(CCCC(c2ccc(F)cc2)c2ccc(F)cc2)CC1`, the Potency entry in test [1], in test [2], in [3], in [4], in [5] and in test [6] was “inactive” throughout. Also, the Potency entry in [7], in [8], in [9], in [10], in [12] and in [13] was “inactive” throughout. For the same compound, the Potency result in test [14], in [15], in test [16], in [17] and in test [18] was “inactive” in each case. In addition, the Potency in test [11] was 8180 nM (active).

For `NS(=O)(=O)c1cc2c(cc1Cl)NC(CSCc1ccccc1)=NS2(=O)=O`, the Potency result in [1], in test [2], in test [3], in test [4], in test [5] and in test [6] was “inactive” in each case. Besides, the Potency result in test [7], in test [8], in test [9], in test [10], in test [12] and in [13] was “inactive” each time. Moreover, the Potency result in [15], in test [19], in test [16], in test [18] and in [20] was “inactive” in each case.

For `Cc1oc2c(NC(=O)c3c(Cl)cccc3Cl)cccc2c1C(C)(C)O`, the Potency result in test [1], in test [2], in test [3], in [4], in test [5] and in test [6] was “inactive” each time. In addition, the Potency entry in [7], in test [8], in [9], in test [10], in test [12] and in [13] was “inactive” throughout. Also, the Potency entry in test [14], in test [15], in test [19], in [16], in test [18] and in [20] was “inactive” in each case.

For `CCCN(CCc1cccs1)[C@H]1CCc2c(O)cccc2C1`, the Potency result in test [1], in test [2], in test [3], in [4], in test [5] and in test [6] was “inactive” each time. In addition, the Potency entry in test [7], in [8], in test [9], in test [10], in test [14] and in test [16] was “inactive” throughout. Also, the Potency entry in [17] and in test [20] was “inactive” throughout. Further, the figures for the Potency in test [11] and in test [12] were 365 nM (active) and 120 nM (active), respectively.

Turning to `C=CC(=C)CCC=C(C)C`, the Potency in test [1] is 68600 nM (active). In addition, the Potency result in test [2], in test [3], in test [4], in [5], in test [6] and in test [7] was “inactive” throughout. In addition, the Potency entry in test [8], in [9], in test [10], in test [11], in test [12] and in test [13] was “inactive” each time. Also, the Potency result in test [14], in [15], in test [16], in [17], in [18] and in [20] was “inactive” each time.

Consider `C=CCN1C[C@H](C(=O)N(CCCN(C)C)C(=O)NCC)C[C@@H]2c3cccc4[nH]cc(c34)C[C@H]21`, for which the Potency entry in test [1], in [2], in test [3], in [4], in test [5] and in test [6] was “inactive” throughout. Further, the Potency entry in test [7], in test [8], in test [9], in test [10], in test [14] and in test [15] was “inactive” in each case. Also, the Potency entry in test [16] and in [17] was “inactive” each time. Besides, the Potency in test [11] was 0.6 nM (active); in test [12], 1.9 nM (active).

Consider `CN(C)c1ccc(SC#N)cc1`, for which, in test [1], the Potency was 24300 nM (active). Also, the Potency entry in test [2], in test [3], in [4], in test [5], in [6] and in [7] was “inactive” throughout. Further, the Potency result in [8], in [10], in [11], in test [12], in [13] and in test [14] was “inactive” each time. Also, the Potency entry in [15], in test [19], in test [16], in test [18] and in test [20] was “inactive” each time.
